Test in all cases: NCI-60 one-dose screen, 48 h (100 = growth as untreated, 0 = no growth, -100 = all killed)
Common to all, as to details: 10 µM unless noted

In assay [1] the test system is SR leukemia.
The subject of assay [2] is RPMI-8226 leukemia.
Assay [3] relates to OVCAR-8 ovarian.
Assay [4] has as its system OVCAR-5 ovarian.
Assay [5] deals with OVCAR-4 ovarian.
Assay [6] relates to SK-OV-3 ovarian.
For assay [7], the system named is IGROV1 ovarian.
In assay [8] the test system is OVCAR-3 ovarian.
In assay [9] the test system is HS 578T breast.
For assay [10], the system named is NCI/ADR-RES ovarian.
Assay [11] concerns T-47D breast.
Assay [12] has as its system BT-549 breast.
Assay [13] has as its system MDA-MB-435 melanoma.
The subject of assay [14] is SW-620 colon.
Assay [15] concerns MCF7 breast.
Assay [16] concerns HCT-116 colon.
The subject of assay [17] is HCC-2998 colon.
The test system of assay [18] is KM12 colon.

The panel holds about 83,000 compounds, 20% with a hit somewhere; the sample as a whole holds those more often.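 Treatment: one concentration, 48 hours, 96-well format. Scoring: percent growth, with anything below 10 considered active.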 Unmarked numbers belong to inactive results. The source made the active and inactive calls.

`C#CC(F)(F)[C@]1(O)CCC2C3CCC4=CC(=O)CCC4=C3[C@@H](c3ccc(N(C)C)cc3)C[C@@]21C` (some centres undefined): the growth is 63.8% in assay [1]; 74.6% in [2]; 86.7% in [3]; 119% in assay [4]; 88.4% in assay [5]; 87.8% in [6]. The growth in [7] is 99%; in assay [8], 95.1%; in [9] it was 89.1%; in assay [10], 94.6%; in assay [11] it was 44%; in [12], 88.7%. Also, the growth in assay [13] is 103%; in assay [14], 103%; in assay [15] it was 57.8%; in [16] it was 71.2%; in [17], 111%; in assay [18], 99.3%.
Turning to `CCOC(=O)CC1C(CNC(=O)NC)OC(n2cnc3c(NC(=O)Nc4ccccc4)ncnc32)C1O[Si](C)(C)C(C)(C)C` (centres undefined), the growth in assay [1] was 28.2%; in [2], 11.2%; in assay [3] it was 65.4%; in assay [4], 99.6%; in [5], 61.2%; in assay [6] it was 93.6%. Also, the growth in assay [7] was 51.1%; in assay [8], 79.6%; in assay [9] it was 43.9%; in assay [10], 85.6%; in [11] it was 27.1%; in [12], 81.6%. Further, the growth is 53.6% in assay [13]; 71.2% in assay [14]; 18.1% in assay [15]; 16.7% in [16]; 61.8% in [17]; 43.4% in [18].
For the compound `NC(=O)[C@@H]1Cc2ccccc2CN1C(=O)c1ccc2c(c1)Cc1ccccc1-2`, the growth was 92.6% in assay [1]; 60.1% in [2]; 75.1% in [3]; 98.8% in [4]; 84.9% in assay [5]; 108% in assay [6]. In addition, the growth is 90.2% in [7]; 85.7% in assay [8]; 93.8% in assay [9]; 62.8% in [10]; 57.2% in [11]; 63.1% in assay [12]. Also, the growth in assay [13] was 77.7%; in [14], 110%; in assay [15], 70.8%; in assay [16] it was 81.1%; in [17], 98.9%; in [18] it was 88.6%.
Turning to `O=C1NCCN1/N=C/c1c(Cl)n(Cc2ccc(Cl)cc2)c2ccccc12`, the growth was 78.4% in assay [1]; 82.6% in assay [2]; 78.7% in [3]; 96.8% in [4]; 79.1% in [5]; 146% in assay [6]. Further, the growth in assay [7] is 24.9%; in [8], 84.8%; in assay [9], 90.3%; in [10], 90.8%; in assay [11], 113%; in [12] it was 79.2%. Also, the growth in [13] was 85.6%; in assay [14], 108%; in assay [15], 84.7%; in [16], 89.5%; in [17], 95.9%; in assay [18] it was 110%.
With `O=c1c(Cc2ccc(F)cc2)cc(-c2ccccc2)nn1C/C(=N/O)c1ccccc1`, the growth in assay [1] was 30.3%; in [2], 25.6%; in [3], 43.7%; in assay [4], 66.9%; in [5], 41.5%; in assay [6], 74.7%. Also, the growth in assay [7] is 47.3%; in [8] it was 49.5%; in assay [9], 73.8%; in assay [10], 34.7%; in [11], 11.8%; in assay [12], 48.4%. For the same compound, the growth is 48.8% in assay [13]; 58.7% in [14]; 26.2% in [15]; 35.1% in [16]; 61.3% in assay [17]; 34.7% in [18].
Consider `CN(Cc1ccccc1)c1nc(Cl)c(C2CC(c3ccc(Cl)cc3)=NN2c2cc(Cl)cc(Cl)c2)s1` (centres undefined), for which the growth in [1] is 109%; in [2] it was 81.4%; in assay [3], 106%; in assay [4] it was 113%; in assay [5], 97.6%; in assay [6], 92.9%. The growth was 102% in [7]; 109% in assay [8]; 116% in [9]; 102% in [10]; 84.9% in assay [11]; 101% in assay [12]. For the same compound, the growth in [13] was 103%; in assay [14], 98.8%; in [15], 79.8%; in assay [16] it was 88.6%; in assay [17], 90.9%; in assay [18], 103%.
Turning to `Cn1ccnc1C(=O)/C=C/c1ccc(C(=O)Nc2ccccc2F)cc1`, the growth in [1] was 6.83% (active); in assay [2], 9.83% (active); in assay [3] it was 15.6%; in assay [4] it was 18%; in [5], 37.7%; in assay [6], 51.9%. The growth in assay [7] is 13.5%; in [8], -4.52% (active); in [9] it was 17.1%; in assay [10] it was 21.7%; in [11], 38.3%; in assay [12], -13.2% (active). Also, the growth in [13] is 1.95% (active); in assay [14], 13.5%; in [15] it was 13.4%; in assay [16] it was 8.83% (active); in assay [17], 88%; in assay [18] it was 13.8%.
As to `Cc1cc([N+](=O)[O-])ccc1NC(=O)c1ccc2c(c1)nc(-c1ccccc1)n2C1CCCCC1`, the growth is 39.5% in [1]; 76.2% in [2]; 87.6% in assay [3]; 95.5% in assay [4]; 95.2% in [5]; 100% in [6]. The growth in assay [7] is 111%; in [8], 92.8%; in assay [9], 88.1%; in assay [10], 87.9%; in [11], 59.8%; in [12] it was 77.1%. Besides, the growth in assay [13] is 92.2%; in assay [14] it was 97.6%; in assay [15] it was 77%; in [16] it was 65.7%; in [17], 88.3%; in assay [18], 69.3%.

Source of the values: PubChem BioAssay (NCI).
